# Measured values reported in the supplement of paper PMC6555819.
# Experiments:
# Experiment in all cases: PBM binding z-score (relative to random genomic background probes); higher = stronger binding; sequences stand for … in GC…GCGATTGACAGCGTAGAATGAAGG
# [1] = system: PPARg:RXRa IVT, anti-PPARg (NR concentration 270 nM, RXRa partner concentration 90 nM)
# Outline: (§1)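 Probes were double-stranded and carried 34-nt variable regions with direct-repeat seeds, single-nucleotide variants, half-site ablations and random human genomic background sequences, printed on custom Agilent 4×180K protein-binding microarrays. Arrays were incubated 1 h with ligand-free nuclear receptor dimers in PBS pH 7.4, 2% milk, 0.02% Triton X-100, 1 mM DTT, 0.2 mg/mL BSA and 0.4 mg/ml salmon testes DNA. Antibodies against each partner (one per run) detected binding, and scanned fluorescence was regression-normalized. Binding z-scores use the random background probes as reference.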
# [2] = system: PPARg DBDmut:RXRa IVT, anti-PPARg (DBD mutation: PPARg1 K132A/R137A, NR concentration 270 nM, RXRa partner concentration 90 nM)
# Outline: as §1
# [3] = system: PPARg DBDmut IVT, anti-PPARg (DBD mutation: PPARg1 K132A/R137A, NR concentration 270 nM)
# Outline: as §1
# [4] = system: PPARg homodimer (NR concentration 180 nM)
# Outline: as §1
# [5] = system: PXR:RXRa (NR concentration 270 nM, RXRa partner concentration 90 nM)
# Outline: as §1
# [6] = system: PXR homodimer (NR concentration 270 nM)
# Outline: as §1
# [7] = system: RARa:RXR (NR concentration 270 nM, RXRa partner concentration 90 nM)
# Outline: as §1
# [8] = system: RARa homodimer (NR concentration 270 nM)
# Outline: as §1
# [9] = system: RARb:RXRa (NR concentration 270 nM, RXRa partner concentration 90 nM)
# Outline: as §1
# [10] = system: RARb homodimer (NR concentration 270 nM)
# Outline: as §1
Sequence,PBM binding z-score [1],PBM binding z-score [2],PBM binding z-score [3],PBM binding z-score [4],PBM binding z-score [5],PBM binding z-score [6],PBM binding z-score [7],PBM binding z-score [8],PBM binding z-score [9],PBM binding z-score [10]
CCGACTGGGGCAAGGTCACCATAACGCACAGCCA,4.62,0.00337,-0.825,2.64,3.25,0.544,3.76,0.752,4.25,4.23
CATACAGGGTCGGCTAGGCCAGAGTAGGGACGGC,0.00635,-0.399,-0.0958,-0.0997,-0.0911,-0.146,0.408,-0.15,1.13,0.799
AATACAGGGTCATCTTAGGCCAGAGTACGCACAG,3.86,1.51,0.721,2.17,5.05,1,4.73,0.742,4.22,3.87
CGTCCAAGGTCAAGGTCAATGAAAGAGACTCGAA,5.34,2.6,2.44,4.82,5.3,1.41,5.88,3.2,5.75,4.92
CGTCCAAGGACAATGCTAGGTCAGTGAAAGCATT,0.25,-1.55,-0.865,0.328,0.242,0.0712,0.502,-0.127,2.03,2.48
ATCGAAAGGTCGACGCGGTGAGTATACACCGTTT,1.36,0.788,0.177,1.39,2.07,-0.368,3,0.192,3.72,2.45
AACGAAAGGTCGAAGGTGAGTATACCCACCCGAA,2.16,0.625,-0.0943,0.991,3,-0.293,4.48,0.698,3.79,2.48
TCTAGTTGGTCACGGAGGGCACACACGACGGGTA,2.85,0.649,0.752,1.2,1.11,0.255,1.01,0.42,2.35,2.28
CACACTAGGTCACAGAGGTCAAAGTCCGTGCGTA,8.44,0.528,2.16,4.86,6.73,12,7.59,3.69,5.36,5.86
AGTCAAAGTTTATCTAGGTAACGTAAGATATGCT,4.84,1.23,1.54,-0.0246,0.694,0.675,0.503,0.429,1.93,0.612
CGTCAAAGTCCAAGGTAACGTAACAGAAAGCAGC,0.33,0.185,0.896,0.652,-0.079,0.233,0.165,0.428,1.52,0.655
AGTCAAAGTTCATCTAGGTAACATAAGATATGCT,3.9,1.75,1.67,2.88,5.28,6.9,4.2,1.96,4.94,3.71
TAGCCTAGGTCATTCAGGGGCCACTATAGAAAGC,3.19,0.203,-0.136,2.11,3.08,-0.109,4.13,0.262,4.11,3.28
CCTAGTGGGCCAAGGTCATTGATCAGTCAAAGCA,4.38,-0.821,-0.95,2.36,3.66,1.8,3.56,0.113,3.36,3.28
GCTGCTAGGTCAACTGATGGCCAGCTAAAGCTCG,4.14,-0.855,-0.449,1.12,1.1,-0.837,1.88,-0.722,4.23,3.32
CCTACTGGGCCACGAAAGGCCATTGATTCAGTGA,5.01,-0.487,-0.189,0.0675,0.149,-0.378,0.18,-0.712,1.18,1.36
CCTAGTTGGTCAAGGTCACACCCGCTATAGGTAC,3.67,0.989,0.599,3.09,3.95,2.06,4.02,1.87,4.12,4.39
TCTAGTTGGTCACGGAGGTCCCACACGACGGGTA,2.31,0.993,1.03,0.373,0.138,-0.319,0.243,0.299,1.57,1.32
ATTTGTAGGTTACATCCGGGTCATTCAGGCTATG,6.29,3.31,2.1,3.38,4.12,4.01,4.19,2.72,2.77,3.43
CCTACTGGGCCGTTCAGAGGTCATTGATCATATG,2.34,-0.522,-0.314,1.94,4.75,2.25,4.52,0.491,2.7,3.78
CGAACTAGGTCATCCAGGACCGTGAATACATTGA,8.09,1.32,0.732,1.83,1.34,-0.0905,1.84,0.294,3.6,2.57
AGAATGAGGTTAAACGTAGATCAGGGAAGAAAGT,3.75,1.56,1.02,1.3,1.73,0.319,2.69,0.469,2.23,1.19
TCTAGTTGGTCTAAGGTCACACACTCGAAATGCG,3.51,1.67,1.64,4.05,4.79,2.22,5.04,2.5,3.76,4.29
TAGCCTAGGTCATTCAGGGGCCAGCATAGAAAGC,2.78,0.63,0.0516,1.32,2.37,-0.172,3.95,-0.134,3.92,3.42
